± gives the standard deviation of the averaged measurements. In all, about 33,000 sequences were measured (“E-score (dimensionless, -0.5 to 0.5)”: median about -0.049, highest 2% from about 0.37 on). The entries come from a sample that favours the highest values as a whole.

For this assay, the system named is T1, PmTbr T-box DNA-binding domain (GST fusion).
T1 sequence: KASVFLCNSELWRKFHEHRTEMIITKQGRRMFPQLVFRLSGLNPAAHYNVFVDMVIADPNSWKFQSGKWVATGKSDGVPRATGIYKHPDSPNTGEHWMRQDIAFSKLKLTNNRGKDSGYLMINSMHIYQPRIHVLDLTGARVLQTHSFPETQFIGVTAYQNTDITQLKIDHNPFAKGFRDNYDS
Briefly: PBM E-score of 8-mer (E-score (dimensionless, -0.5 to 0.5)); Tbr is Tbrain of the sea star Patiria miniata (Pm) or the sea urchin Strongylocentrotus purpuratus (Sp); higher = stronger binding preference. The settings on record: the construct has about 5 more residues each side. An outline of the steps:
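Each ungapped 8-mer received an enrichment E-score from the Universal PBM Analysis Suite, averaged over duplicate arrays. The proteins were Tbr T-box DNA-binding domains, covering the whole T-box plus about five flanking residues, fused to GST and expressed in BL21 E. coli at 20 °C before glutathione affinity purification. Universal Agilent oligonucleotide arrays were made double-stranded by primer extension and incubated with 200 nM protein in PBS (pH 7.5). The arrays were then scanned and quantified, and every 8-mer was scored from probe intensities.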
With AAGGTGGA, the “PBM E-score of 8-mer” value was -0.0394 ± 0.074.

For AAGTGAGG, the “PBM E-score of 8-mer” value worked out at 0.2407 ± 0.0011.

In the case of ATGACCTC, the “PBM E-score of 8-mer” value is -0.0665 ± 0.086.

As for CGTGGCAA, the “PBM E-score of 8-mer” value is 0.122 ± 0.044.

Turning to CTGTGTGC, the “PBM E-score of 8-mer” value was -0.0563 ± 0.038.

For the sequence ACTGACAC, the “PBM E-score of 8-mer” value is 0.379 ± 0.012.

Turning to ACCTCACA, the “PBM E-score of 8-mer” value worked out at 0.423 ± 0.0099.

For the sequence GCTAACTA, the “PBM E-score of 8-mer” value came out at 0.212 ± 0.07.

Regarding TGTGAGAA, the “PBM E-score of 8-mer” value was determined as 0.43 ± 0.0057.

With ATATCACC, the “PBM E-score of 8-mer” value is 0.364 ± 0.013.

CCCATCCG: the “PBM E-score of 8-mer” value came to -0.108 ± 0.058.

Regarding GAGCACCA, the “PBM E-score of 8-mer” value was -0.0664 ± 0.018.

Take ACACCTCT: the “PBM E-score of 8-mer” value is 0.48594 ± 0.00022.

Regarding CCTAGCAA, the “PBM E-score of 8-mer” value amounted to 0.128 ± 0.069.

With TGTGAACA, the “PBM E-score of 8-mer” value amounted to 0.4216 ± 0.0014.

For the sequence GATTACGA, the “PBM E-score of 8-mer” value was -0.00232 ± 0.07.

Consider AAGCAGTC, for which the “PBM E-score of 8-mer” value was -0.167 ± 0.023.

For the sequence CGCTGTTA, the “PBM E-score of 8-mer” value amounted to 0.0368 ± 0.0067.

In the case of TCTATCCA, the “PBM E-score of 8-mer” value came to -0.354 ± 0.0079.

AAAGACCG: the “PBM E-score of 8-mer” value is -0.149 ± 0.032.

Regarding GACTCGAC, the “PBM E-score of 8-mer” value was 0.0517 ± 0.016.

As for GACCTTAA, the “PBM E-score of 8-mer” value worked out at -0.136 ± 0.0073.

Take AGGGTGAT: the “PBM E-score of 8-mer” value was 0.197 ± 0.018.

Consider CGGGTGTA, for which the “PBM E-score of 8-mer” value worked out at 0.0538 ± 0.035.

Turning to ACCAAGTA, the “PBM E-score of 8-mer” value worked out at 0.0125 ± 0.031.

In the case of CTTCGCTC, the “PBM E-score of 8-mer” value was determined as 0.00268 ± 0.066.

With GACACCAA, the “PBM E-score of 8-mer” value was 0.345 ± 0.0047.

In the case of ATTTCGAG, the “PBM E-score of 8-mer” value is 0.09258 ± 0.00026.

As for AGAGTGAA, the “PBM E-score of 8-mer” value was 0.0596 ± 0.056.

With ATGGTGTC, the “PBM E-score of 8-mer” value was 0.383 ± 0.02.

As to CTCTCACA, the “PBM E-score of 8-mer” value was determined as 0.3481 ± 0.0026.

For the sequence ATCACCAT, the “PBM E-score of 8-mer” value was 0.155 ± 0.014.

On to AATGAGGG, for which the “PBM E-score of 8-mer” value is -0.21 ± 0.035.

Regarding ACCACCTG, the “PBM E-score of 8-mer” value was found to be 0.262 ± 0.056.

ACACCTGG: the “PBM E-score of 8-mer” value worked out at 0.466 ± 0.0053.

In the case of AATTCACG, the “PBM E-score of 8-mer” value was determined as 0.365 ± 0.0071.

In the case of ATGCTAGA, the “PBM E-score of 8-mer” value was found to be -0.158 ± 0.055.

With CGGCAAAA, the “PBM E-score of 8-mer” value came out at -0.0622 ± 0.057.

As to AACAATAT, the “PBM E-score of 8-mer” value is 0.00943 ± 0.055.

Regarding ATGTGAGA, the “PBM E-score of 8-mer” value was found to be 0.429 ± 0.0081.

As to CGATGTTA, the “PBM E-score of 8-mer” value is -0.192 ± 0.016.

Regarding ATGTGCGG, the “PBM E-score of 8-mer” value is 0.0803 ± 0.028.

With ATGCGAGA, the “PBM E-score of 8-mer” value is 0.144 ± 0.02.

With AATTACCG, the “PBM E-score of 8-mer” value stood at 0.0948 ± 0.036.

For TCTGAGAA, the “PBM E-score of 8-mer” value came out at -0.135 ± 0.0068.

In the case of GCACTTCC, the “PBM E-score of 8-mer” value worked out at 0.365 ± 0.021.

CATCACAG: the “PBM E-score of 8-mer” value worked out at 0.109 ± 0.038.

AGTGGCAC: the “PBM E-score of 8-mer” value was 0.334 ± 0.008.

Take AACCTATT: the “PBM E-score of 8-mer” value stood at -0.172 ± 0.056.

Take CAAGTGTG: the “PBM E-score of 8-mer” value is 0.433 ± 0.0066.

Regarding CGTGCGAG, the “PBM E-score of 8-mer” value is 0.358 ± 0.018.

In the case of GACCTCCC, the “PBM E-score of 8-mer” value turned out to be -0.178 ± 0.0044.

Regarding ATATTGCC, the “PBM E-score of 8-mer” value was determined as -0.106 ± 0.095.

As for CGTGAGAA, the “PBM E-score of 8-mer” value was 0.349 ± 0.039.

For the sequence GTGACACA, the “PBM E-score of 8-mer” value came out at 0.416 ± 0.0096.

As for ACGGTGCC, the “PBM E-score of 8-mer” value was 0.158 ± 0.032.

For the sequence CTAGTCAC, the “PBM E-score of 8-mer” value is 0.0813 ± 0.05.

On to CATAGATA, for which the “PBM E-score of 8-mer” value amounted to -0.161 ± 0.051.

Take TAGCGCGA: the “PBM E-score of 8-mer” value is 0.3803 ± 0.0017.

With ACGTGAGG, the “PBM E-score of 8-mer” value is 0.159 ± 0.04.

As to CGTGACGC, the “PBM E-score of 8-mer” value is 0.232 ± 0.0054.

Take AGTAGAGA: the “PBM E-score of 8-mer” value was -0.165 ± 0.0094.

Consider GTTTTTAA, for which the “PBM E-score of 8-mer” value came out at -0.131 ± 0.14.

As to AGTTCTGC, the “PBM E-score of 8-mer” value is -0.332 ± 0.0036.

In the case of CGAGGTAC, the “PBM E-score of 8-mer” value came out at -0.1003 ± 0.00044.

Consider CACCTAAA, for which the “PBM E-score of 8-mer” value is 0.368 ± 0.0085.

For the sequence AAAGTGAG, the “PBM E-score of 8-mer” value is 0.219 ± 0.048.

Take GAGTGACC: the “PBM E-score of 8-mer” value is -0.0846 ± 0.0063.

AAAGGTGG: the “PBM E-score of 8-mer” value is 0.234 ± 0.084.

As to CTGTCACA, the “PBM E-score of 8-mer” value turned out to be 0.4 ± 0.0052.

Turning to GGTAAACC, the “PBM E-score of 8-mer” value was 0.131 ± 0.039.

GCTCGCAC: the “PBM E-score of 8-mer” value turned out to be 0.42 ± 0.025.

Consider CTTCCCCC, for which the “PBM E-score of 8-mer” value is -0.166 ± 0.07.

Regarding CTGTCAGA, the “PBM E-score of 8-mer” value came out at 0.211 ± 0.014.

In the case of GAAATAGA, the “PBM E-score of 8-mer” value came out at -0.125 ± 0.036.

In the case of ATACCCTG, the “PBM E-score of 8-mer” value is -0.154 ± 0.04.

For GGCGTGAA, the “PBM E-score of 8-mer” value stood at 0.4668 ± 0.002.

As for CAGTTCAC, the “PBM E-score of 8-mer” value amounted to 0.226 ± 0.023.

With ACGCTTCT, the “PBM E-score of 8-mer” value was found to be 0.106 ± 0.035.

In the case of ATGGTGCC, the “PBM E-score of 8-mer” value was 0.193 ± 0.051.

For the sequence ACCGACAC, the “PBM E-score of 8-mer” value amounted to 0.391 ± 0.02.

Turning to AGTCACAC, the “PBM E-score of 8-mer” value was 0.462 ± 0.0029.

AACACGCT: the “PBM E-score of 8-mer” value worked out at 0.197 ± 0.011.

On to ACGAAGTG, for which the “PBM E-score of 8-mer” value was 0.291 ± 0.018.

As for ACACCTTA, the “PBM E-score of 8-mer” value turned out to be 0.4762 ± 0.00075.

In the case of ACCTTATA, the “PBM E-score of 8-mer” value stood at 0.221 ± 0.084.

The values are drawn from the supplement of paper PMC4166925.
